# Data as given in PubChem BioAssay (NCI).
# The panel holds about 83,000 compounds, 20% with a hit somewhere; the sample as a whole holds those more often.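 Single-dose data. Exposure time 48 hours. Values below 10 considered active.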 Unmarked numbers belong to inactive results. Active and inactive are the calls of the source.
# Test system: MDA-MB-468 breast
# Assay: NCI-60 one-dose screen, 48 h (100 = growth as untreated, 0 = no growth, -100 = all killed)
# Conditions: 10 µM unless noted
row,SMILES,growth
1,CC1CC(O)CC(C)(C)C1.CC1CC(O)CC(C)(C)C1.CC1CC(O)CC(C)(C)C1.CC1CC(O)CC(C)(C)C1.[Ti] (stereo not given),115%
2,COc1cc(NC(C)CCCNC(=O)CCC(=O)NCCCNCCCCCCCCNCCCNC(=O)CCC(=O)NCCCC(C)Nc2cc(OC)cc3cccnc23)c2ncccc2c1 (stereo not given),16.8%
3,COc1nc2c(cc1S(=O)(=O)c1ccccc1)CCc1c-2cnn1-c1cccc(Cl)c1,60%
4,NC(=O)CC1(O)C=C(Br)C(=O)C(Br)=C1,-9.32% (active)
5,CCOC(=O)C1=C(CSC(=S)N(C2CCCCC2)C2CCCCC2)N(C)C(=O)NC1c1ccccc1 (stereo not given),47.3%
6,NC(=O)c1cccc(-n2ccc3cc(NC(=O)Nc4ccc(Cl)c(C(F)(F)F)c4)ccc32)n1,47%
7,CC(C)(C)c1ccc(S(=O)(=O)N[C@H]2CC[C@H]3[C@@H]4CCc5cc(O)ccc5[C@H]4CC[C@]23C)cc1,57.8%
8,CNC(=O)c1cc(Oc2ccc3nc(NC(=O)Nc4ccc(Cl)c(C(F)(F)F)c4)sc3c2)ccn1,-5.09% (active)
9,CC[C@H](Nc1ncnc2nc[nH]c12)c1nc2cccc(CC(=O)c3ccc(C(=O)NO)cc3)c2c(=O)n1-c1ccccc1,60.8%
10,N#C/C(=N\Nc1ccc(Cl)cc1)C(=O)Nc1cc(-c2ccccc2)nn1-c1ccccc1,7.6% (active)
